# Measured values taken from PubChem BioAssay (NCATS).
# Where “and” joins values, the source holds several entries; their conditions need not be identical. Identical values can stand only once. Results filed as inconclusive are left out. Entries that show only a call come without a potency. Calls of active or inactive are those of the source. Unless noted, calls follow the shape of the dose curve; as a rule, active = well fitted curve in the direction sought with a large enough effect; inconclusive = small, poorly fitted or top-dose-only effect, or another doubt; inactive = no such curve, though single readings can be large; an effect the other way counts as inactive or inconclusive.
# Tests used:
# [1] = molecular target: Alpha-galactosidase A (Homo sapiens) (UniProt P06280); assay: Counterscreen for Glucocerebrosidase Inhibitors: qHTS Assay for Human alpha-Galactosidase at pH 4.5 (AID 992)
# How it was run: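 Read-out is 4-methylumbelliferone fluorescence (365 nm excitation, 440 nm emission) after a pH 10 NaOH/glycine stop. Reactions held 2 nM enzyme and 80 uM substrate at pH 4.5 for 20 min at room temperature.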
# [2] = molecular target: alpha-glucosidase (Oryza sativa, rice) (UniProt Q653V4); assay: Counterscreen for Glucocerebrosidase Inhibitors: qHTS Assay for Rice alpha-Glucosidase at pH 5.0 (AID 997)
# How it was run: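 Rice alpha-glucosidase (4 nM final) with 400 uM 4-methylumbelliferyl-alpha-D-glucopyranoside in citrate buffer pH 5.0, 20 min at room temperature, stopped at pH 10; fluorescence 365/440 nm, compounds 0.7 nM–77 uM, AC50 from Hill fits.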
# [3] = Validation of Assay for Modulators of Lamin A Splicing (AID 1459; active = well fitted curve in the direction sought with a large enough effect in the signal ratio; the % refers to the signal ratio;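 also: cells exposed to compound for two days before reading; ratio rise marks activators and ratio drop marks inhibitors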)
# How it was run: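 Splicing correction read as GFP (500-530 nm) over DsRed2 (575-640 nm) object intensity after 48 h compound exposure of reporter HeLa S3 clones (600 cells/well, 2% FBS medium); ancitabine and cycloheximide titrations, 0.5% DMSO as vehicle.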
# [4] = qHTS Assay for Lipid Storage Modulators (AID 1519; calls by dose curve); conditions: Drosophila S3 cells, BODIPY lipid droplet/cell ratio, laser cytometry, cells loaded with oleic acid
# How it was run: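 Cells seeded at 5,000 per well were treated with compounds over a concentration series and loaded with oleic acid (400 uM, as added). Lipid droplet fluorescence (488 nm excitation, 500-530 nm channel) was read by laser-scanning cytometry and normalized to 20 uM Triacsin C.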
# [5] = molecular target: DNA repair nuclease/redox regulator APEX1 (Homo sapiens) (UniProt P27695); assay: qHTS Validation Assay for Inhibitors of the Human Apurinic/apyrimidinic Endonuclease 1 (APE1) (AID 1705;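 also: TAMRA fluorescence gain over two minutes as APE1 cuts a quenched THF abasic duplex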)
# How it was run: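 Activity read as rising fluorescence (598 nm emission, 525 nm excitation) from incision of a TAMRA/BHQ-2 duplex carrying a THF abasic site (50 nM). Compound and enzyme sat 15 min at RT before substrate start; signal change between first and third 60-s reads.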
# [6] = Counterscreen for APE1 Inhibitors: Fluorescent Dye Displacement Validation Assay (AID 1707)
# How it was run: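 ThO 250 nM + dsDNA 50 nM (THF abasic site, 5'-TAMRA), Tris-HCl pH7.5/50mM NaCl/2 mM MgCl2/0.01% Tween-20; compounds pin-transferred; ex 480/em 540 nm endpoint. Neutral = no compound; no-DNA ThO wells = negative control.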
# [7] = molecular target: Endonuclease 4 (Escherichia coli (strain K12)) (UniProt P0A6C1); assay: Counterscreen for APE1 Inhibitors: qHTS Validation Assay for Inhibitors of Endonuclease IV (AID 1708)
# How it was run: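 Cleavage of a quenched abasic-site DNA duplex (50 nM, 5'-TAMRA, 3'-BHQ-2) by 2 nM enzyme is followed as fluorescence increase. Compounds are preincubated with enzyme 15 min at room temperature before substrate addition.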
# [8] = qHTS for differential inhibitors of proliferation of Plasmodium falciparum line 7G8 (AID 1815);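 also: parasite growth measured after three days of incubation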; also: potency is read from the fitted curve at half-maximal effect
# [9] = qHTS for differential inhibitors of proliferation of Plasmodium falciparum line GB4 (AID 1816); conditions: Potency: Plasmodium falciparum GB4 proliferation inhibition;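 also: parasite growth measured after 72 h incubation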; also: potency is read from the fitted curve at half-maximal effect
# [10] = qHTS for differential inhibitors of proliferation of Plasmodium falciparum line 3D7 (AID 1876); also: potency is read from the fitted curve at half-maximal effect
# [11] = measured here: cell count channel max response
# [12] = measured here: lipid channel max response
# Sequence of DNA repair nuclease/redox regulator APEX1 (Homo sapiens) (P27695 whole entry, looked up): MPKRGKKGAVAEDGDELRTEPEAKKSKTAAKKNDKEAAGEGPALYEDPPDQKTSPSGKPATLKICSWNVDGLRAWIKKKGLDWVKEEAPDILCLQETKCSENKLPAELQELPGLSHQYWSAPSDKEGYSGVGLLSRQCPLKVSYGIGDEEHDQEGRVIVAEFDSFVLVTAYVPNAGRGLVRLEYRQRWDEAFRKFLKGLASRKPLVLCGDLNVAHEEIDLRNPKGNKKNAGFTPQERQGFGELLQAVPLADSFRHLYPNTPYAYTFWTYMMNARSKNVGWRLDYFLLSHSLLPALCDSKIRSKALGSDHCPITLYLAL
# Sequence of Alpha-galactosidase A (Homo sapiens) (P06280 whole entry, looked up): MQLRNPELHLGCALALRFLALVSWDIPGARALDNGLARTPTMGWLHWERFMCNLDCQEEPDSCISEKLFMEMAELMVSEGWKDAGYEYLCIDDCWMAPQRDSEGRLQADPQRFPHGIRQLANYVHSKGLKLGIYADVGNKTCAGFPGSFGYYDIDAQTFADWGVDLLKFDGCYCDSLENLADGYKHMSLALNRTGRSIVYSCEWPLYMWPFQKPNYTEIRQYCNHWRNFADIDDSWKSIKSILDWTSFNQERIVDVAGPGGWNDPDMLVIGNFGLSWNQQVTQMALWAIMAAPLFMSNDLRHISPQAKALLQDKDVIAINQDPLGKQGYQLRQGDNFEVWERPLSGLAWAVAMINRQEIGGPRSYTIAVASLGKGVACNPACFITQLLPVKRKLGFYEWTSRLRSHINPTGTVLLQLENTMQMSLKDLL
SMILES,outcome [1],outcome [2],outcome [3],"activity change, negative = inhibition ([4]; at 57.5 µM (top of the series))","max response [4, 11]","max response [4, 12]",Potency [5],Potency [6],Potency [7],Potency [8],Potency [9],Potency [10],"activity change, negative = inhibition ([4]; at 25.7 µM (top of the series))"
O=C(O)C1=CCNCC1,inactive,inactive,inactive,1.16% (inactive) and 3.31% (inactive),-10.7% and 4.5%,-10.6% and 21.6%,inactive,inactive,inactive,inactive,inactive,inactive,
Oc1cc2c(cc1O)C(c1ccccc1)CNCC2 (stereo not drawn),,,inactive,4.39% (inactive) and 0.147% (inactive),1.14% and -18.7%,16.2% and -20.2%,inactive,inactive,inactive,,,,
O=C(O)C1=CCCNC1,inactive,inactive,inactive,5.3% (inactive) and 2.39% (inactive) and 0.0791% (inactive),11.8% and 11.1% and -5.85%,19.5% and 15.3% and -4.32%,inactive,inactive,inactive,inactive,inactive,inactive,
NCCCCN=C(N)N,inactive,inactive,inactive,6.41% (inactive),4.55%,23.5%,inactive,inactive,inactive,inactive,inactive,inactive,
O=C(O)/C=C/c1ccc(O)c(O)c1,inactive,inactive,inactive,3.74% (inactive) and 0.322% (inactive),0.683% and 6.48%,7.03% and 6.69%,inactive,inactive,inactive,inactive,inactive,inactive,
CCCn1c(=O)c2c(ncn2C)n(CCC)c1=O,inactive,inactive,inactive,-2.98% (inactive),-22.4%,-33.5%,inactive,inactive,inactive,inactive,inactive,inactive,
NC(C(=O)N[C@@H]1C(=O)N2C(C(=O)O)=C(Cl)CS[C@H]12)c1ccccc1 (stereo partly drawn),,,inactive,-2.36% (inactive),-29.4%,-32.3%,inactive,inactive,inactive,inactive,inactive,inactive,
COc1ccc(-c2ccc(N)[n+](CCCC(=O)O)n2)cc1,inactive,inactive,inactive,,3.21%,7.04%,inactive,inactive,inactive,inactive,inactive,inactive,-0.132% (inactive)
COc1ccc(C(=O)NCc2cccnc2)cc1C(=O)NCc1cccnc1,inactive,inactive,inactive,1.17% (inactive),-2.62% and -3.84%,-2.28% and -1.65%,inactive,inactive,inactive,,inactive,inactive,1.2% (inactive)
C=CCN1CCc2cc(O)c(O)cc2C(c2ccccc2)C1 (stereo not drawn),,,inactive,0.997% (inactive),-6.45%,-5.19%,inactive,inactive,inactive,11.2 µM (active),12.6 µM (active),,
O=c1[nH]ccc2c(O)cccc12,inactive,inactive,inactive,1.52% (inactive),-28%,-29.5%,inactive,inactive,inactive,inactive,inactive,inactive,
CC(N)=O,inactive,inactive,inactive,-0.907% (inactive),-17.4%,-17.3%,inactive,inactive,inactive,inactive,inactive,inactive,
CCSC(=N)N,inactive,inactive,inactive,3.43% (inactive) and 3.42% (inactive) and 1.1% (inactive),11.3% and -10.8% and -6.69%,15.2% and -3.11% and -5.48%,inactive,inactive,inactive,inactive,inactive,inactive,
CN1CCCC1CCOC(C)(c1ccccc1)c1ccc(Cl)cc1 (stereo not drawn),,,inactive,0.234% (inactive),-30.3%,-27.1%,inactive,inactive,inactive,5.01 µM (active),5.62 µM (active),3.98 µM (active),
C#CCn1c(=O)c2c(ncn2C)n(C)c1=O,inactive,inactive,inactive,2.4% (inactive),-11.8%,-10.7%,inactive,inactive,inactive,inactive,inactive,inactive,
NC1CONC1=O (stereo not drawn),,,inactive,9.95% (inactive) and 0.344% (inactive),9.83% and -1.76%,24% and -1.09%,inactive,inactive,inactive,inactive,inactive,inactive,
O=C(O)[C@H]1NCCC[C@H]1C(=O)O,,,inactive,-1.57% (inactive),-48.8%,-48.9%,inactive,inactive,inactive,inactive,inactive,inactive,
O=C(O)C1CCCNC1 (stereo not drawn),,,inactive,0.3% (inactive),0.529%,0.762%,inactive,inactive,inactive,inactive,inactive,inactive,
C=C(C)C1CC=C(C(=O)O)CC1 (stereo not drawn),,,inactive,0.974% (inactive) and 1.72% (inactive),16.2% and 48.1%,18.4% and 48.7%,inactive,inactive,inactive,inactive,inactive,inactive,

SMILES,outcome [1],outcome [2],outcome [3],"activity change, negative = inhibition ([4]; at 57.5 µM (top of the series))","max response [4, 11]","max response [4, 12]",Potency [5],Potency [6],Potency [7],Potency [8],Potency [9],Potency [10],"activity change, negative = inhibition ([4]; at 25.7 µM (top of the series))"
N=C(N)c1ccccc1,inactive,inactive,inactive,0.991% (inactive),9.53%,1.79%,inactive,inactive,inactive,inactive,inactive,inactive,
N[C@@H](CCC(=O)N[C@H](CSN=O)C(=O)NCC(=O)O)C(=O)O,,,inactive,0.446% (inactive),-20.1%,-19.6%,inactive,inactive,inactive,inactive,inactive,inactive,
O=C(O)CCC(=O)N1CCCC1C(=O)O (stereo not drawn),,,inactive,-1.81% (inactive),29.3%,27.9%,inactive,inactive,inactive,inactive,inactive,inactive,
CC1=C(/C=C/C(C)=C/C=C/C(C)=C\C(=O)O)C(C)(C)CCC1,,,inactive,6.72% (inactive),3.57%,13.6%,inactive,inactive,inactive,7.94 µM (active),12.6 µM (active),14.1 µM (active),
Cc1nc(N=Nc2ccc(S(=O)(=O)O)cc2S(=O)(=O)O)c(COP(=O)(O)O)c(C=O)c1O,inactive,inactive,inactive,0.0773% (inactive) and 2.25% (inactive),-1.61% and 6.03%,-3.14% and 17.5%,inactive,inactive,inactive,inactive,inactive,inactive,
CCCCCC(O)CCCC(=O)O (stereo not drawn),,,inactive,0.833% (inactive),-25.3%,-24.6%,inactive,inactive,inactive,inactive,inactive,inactive,
CC(=O)/C(C)=N/O,,,inactive,2.05% (inactive),5.13%,6.8%,inactive,inactive,inactive,inactive,inactive,inactive,
Cn1c(=O)c2c(nc(/C=C/c3cccc(Cl)c3)n2C)n(C)c1=O,,,inactive,-4.15% (inactive),-60.2%,-62%,inactive,inactive,inactive,10 µM (active),,,
NCCS(=O)O,inactive,inactive,inactive,-6.29% (inactive) and 1.76% (inactive),-10.2% and 4.71%,-16.1% and 6.07%,inactive,inactive,inactive,inactive,inactive,inactive,
Oc1ccc(Cn2cc[nH]c2=S)cc1,inactive,inactive,inactive,-3.19% (inactive),-28.3%,-29.9%,inactive,inactive,inactive,inactive,inactive,inactive,
CSC(=N)N,inactive,inactive,inactive,-0.307% (inactive),53.5%,52.9%,inactive,inactive,inactive,inactive,inactive,inactive,
CC[N+](CC)(CC)CC(=O)Nc1c(C)cccc1C,inactive,inactive,inactive,4.67% (inactive),-3.7%,2.48%,inactive,inactive,inactive,inactive,inactive,inactive,
N[C@@H](CS(=O)O)C(=O)O,inactive,inactive,inactive,4.63% (inactive) and 1.31% (inactive),10.5% and -12.6%,17.1% and -9.76%,inactive,inactive,inactive,inactive,inactive,inactive,
Cc1ccc([N+](=O)[O-])cc1S(=O)(=O)N(C)C,inactive,inactive,inactive,-0.817% (inactive) and -0.0593% (inactive),1.19% and 66.8%,0.358% and 67%,inactive,inactive,inactive,inactive,inactive,inactive,
N[C@@H](CCCC(=O)O)C(=O)O,,,inactive,0.27% (inactive),-26.7%,-26.8%,inactive,inactive,inactive,inactive,inactive,inactive,
C[C@@H](NCCc1ccc(O)cc1)[C@@H](O)c1ccc(O)cc1,,,inactive,1.71% (inactive),-16.7%,-23.8%,inactive,inactive,inactive,inactive,inactive,inactive,
COCc1nc2c([nH]1)c(=O)n(C)c(=O)n2CC(C)C,inactive,inactive,inactive,1.67% (inactive),-19.5%,-18.2%,inactive,inactive,inactive,inactive,inactive,inactive,
COc1ccccc1N1CCN(CCCCNC(=O)c2ccc3ccccc3c2)CC1,,,,,,,,,,,,,0.195% (inactive)
c1ccc(C2CN3CCSC3=N2)cc1 (stereo not drawn),,,inactive,7.49% (inactive),0.909%,10.3%,inactive,inactive,,inactive,,inactive,
O=[N+]([O-])c1cccc2cn[nH]c12,,inactive,inactive,13.6% (inactive),18.6%,36.8%,inactive,inactive,,inactive,inactive,inactive,
